# High-throughput results as filed in PubChem BioAssay.
# TDP1 cell noCPT – qHTS for Inhibitors of human tyrosyl-DNA phosphodiesterase 1 (TDP1): qHTS in cells in absence of CPT. AID 686978, 2013. Potency, µM (series often up to 46.2 µM), inactives show top-dose activity change, negative = growth inhibition, actives largely listed as inhibitors. 420,000 compounds, 15% hits. DT40 Tdp1-/- hTDP1 cells, no CPT, ATP luminescence, 48 h; further: nearly all actives have a fitted effect of over 55% in size
#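 Compound effects on proliferation are scored in DT40 Tdp1-/-;hTDP1 cells in the absence of CPT. ATP levels (CellTiter-Glo luminescence) are recorded after a ≥48 hr, 37 °C incubation.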
# RORg inh – qHTS for inhibitors of ROR gamma transcriptional activity; Drosophila S2 Gal4-RORgamma UAS-luciferase reporter, 20 h; Potency, µM (top dose mostly 53.6 µM), for inactives: top-dose activity change, negative = inhibition, hits mostly inhibitors; 310,000 compounds, 5.4% hits; Nuclear receptor ROR-gamma (Mus musculus), P51450; further: nearly all actives have a fitted effect of over 60% in size
# Target sequence (P51450 whole entry, looked up, the tested form may be a part): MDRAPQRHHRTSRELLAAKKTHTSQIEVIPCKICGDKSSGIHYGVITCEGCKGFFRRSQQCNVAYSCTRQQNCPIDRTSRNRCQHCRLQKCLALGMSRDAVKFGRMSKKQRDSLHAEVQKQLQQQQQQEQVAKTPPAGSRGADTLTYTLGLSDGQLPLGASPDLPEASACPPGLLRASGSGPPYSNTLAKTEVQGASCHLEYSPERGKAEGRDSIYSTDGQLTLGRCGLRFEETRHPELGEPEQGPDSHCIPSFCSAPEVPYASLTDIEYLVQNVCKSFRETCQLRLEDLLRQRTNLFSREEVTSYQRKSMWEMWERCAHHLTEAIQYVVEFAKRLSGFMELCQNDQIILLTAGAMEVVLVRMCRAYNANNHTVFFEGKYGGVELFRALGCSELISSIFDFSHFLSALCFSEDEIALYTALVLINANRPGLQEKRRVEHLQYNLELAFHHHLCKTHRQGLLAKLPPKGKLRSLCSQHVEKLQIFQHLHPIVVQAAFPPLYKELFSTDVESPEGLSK
#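 ROR gamma transcriptional activity was tracked as Gal4-UAS luciferase output in stably transfected Drosophila Schneider cells, with compound added 1 hr before 700 uM copper sulfate induction and a 20 hr ambient-temperature incubation.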
# DT40 TDP1 CPT – qHTS for Inhibitors of human tyrosyl-DNA phosphodiesterase 1 (TDP1): qHTS in cells in presence of CPT; chicken DT40 Tdp1-/-;hTDP1 cells + 20 nM CPT, ATP luminescence, 48 h; AID 686979, 2013; 420,000 compounds, 12% hits; Potency, µM (doses to about 46.2 µM), for inactives: at the top dose activity change, negative = growth inhibition, most hits filed as inhibitors; further: nearly all actives have a fitted effect of over 55% in size
#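 Chicken DT40 Tdp1-/- cells stably complemented with human TDP1 were seeded at 400 cells/well in medium containing 20 nM camptothecin, exposed to pin-transferred compounds, and grown at 37 °C for at least 48 hr. Viability was read as ATP luminescence.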
# VP16 counter – VP16 counterscreen qHTS for inhibitors of ROR gamma transcriptional activity; AID 2546, 2010; Drosophila S2 Gal4-VP16 UAS-luciferase, luminescence, 20 h; Potency, µM (highest dose often 53.6 µM), inactives show at the highest dose activity, negative = inhibition, most hits filed as inhibitors; 310,000 compounds, 3.5% hits;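 further: Gal4-VP16 expression switched on by copper sulfate through the metallothionein promoter; nearly all actives have a fitted effect of over 50% in size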
# TDP1 block – qHTS Assay for Inhibitors of Tyrosyl-DNA Phosphodiesterase (TDP1); Potency, µM (highest dose often 130 µM), for inactives: at the highest dose activity change, negative = inhibition, usual class: inhibitors; recombinant TDP1, AlphaScreen DNA substrate cleavage; 350,000 compounds, 0.28% hits; Tyrosyl-DNA phosphodiesterase 1 (Homo sapiens), Q9NUW8; further: nearly all actives have a fitted effect of over 40% in size
#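 Compounds were preincubated with Tdp1 (1 nM final) for 15 min at room temperature before substrate (15 nM final) started a 5 min reaction; beads (10 ug/ml final) were then added for 10 min before AlphaScreen detection.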
# * hit, by the source's call; u = inconclusive; x = no result given; [ ] = another dose, or the depositor's remark. Sampled rows, rich in hits. Any-hit rate of the full collection: about 19%. The call rests on the fitted dose curve; in most records, active means well fitted curve in the direction sought with a large enough effect; inconclusive means small, poorly fitted or top-dose-only effect, or another doubt; inactive means no such curve, though single readings can be large; an effect the other way counts as inactive or inconclusive. On the % scale 0 is the no-effect control and ±100 the full control effect; potency means the concentration at half of the fitted maximal effect.
SMILES,TDP1 cell noCPT,RORg inh,DT40 TDP1 CPT,VP16 counter,TDP1 block
CCCCn1c(SCC(=O)Nc2cc(C)on2)nnc1-c1ccncc1,-7%,3%,-19%,-6%,0%
Cc1nc2n(COCCO)cnn2c(=O)c1Br,9%,-4%,-4%,9%,2%
COc1ccc(CCNC(=O)C(=O)NCCOc2ccccc2)cc1OC,-27%,24%,-3%,-2%,5%
Cc1ccc(-c2nc(CS(=O)CC(=O)NCc3ccc(Cl)cc3)c(C)o2)cc1 (centres undefined),u,13µM*,u,0%,-4%
CCOC(=O)c1ccc(NC(=O)CN2C(=O)C(CC)SC(CC)C2=O)cc1 (centres undefined),3%,28%,-21%,-5%,1%
COC1=CC(=O)c2c(ccc3ncnc(N)c23)C1=O,0.29µM*,x,0.21µM*,x,x
CC(C)c1nc2c([nH]1)c(=O)n(C)c(=O)n2C,10%,6%,-1%,-4%,1%
CCCc1sc(N/N=C/c2ccccn2)nc1-c1ccc(F)cc1,4.6µM*,0.28µM*,4.6µM*,0.32µM*,4%[56.1 µM]
COC(=O)C1=C(N)OC2=C(C(=O)CCC2)C1c1ccc2c(c1)OCO2 (centres undefined),5%,-17%,10%,1%,x
COC(=O)c1cc2oc3ccccc3c2n1CC(=O)Nc1ccc(OC)c(OC)c1OC,u,x,u,x,-4%
CCN(CC)C(=O)N1c2ccccc2CC(N(CC)CC)c2ccccc21 (centres undefined),5.8µM*,16%,7.3µM*,-7%,4%
Cc1cc2c(cc(C(=O)NCCCN3CCOCC3)n2Cc2ccc(Cl)cc2)o1,u,u,u,10µM*,13%
Cc1noc(NS(=O)(=O)c2ccc(NC(=O)CSc3nnc4c(n3)[nH]c3ccccc34)cc2)c1C,-21%,29%,-7%,-4%,-1%
FC(F)(F)c1ccc(C2[C@H]3CN(Cc4cccnc4)[C@H](c4ccccc4)C34CC2(c2ccccc2)C4)cc1 (some centres undefined),u,u,18µM*,-12%,10%
COc1ccc(NC(=O)c2cc(-c3ccc(OC)c(OC)c3)nc3ccccc23)c(OC)c1,16µM*,10%,29µM*,0%,13%
CCCCN1CC(COCc2ccccc2)Oc2cccc(N3CCCC3)c2S1(=O)=O (centres undefined),16µM*,x,u,x,x
O=C(O)c1cnn(-c2ccccc2)c1-n1cccc1,-21%,-58%,-28%,11%,-5%
Cc1cccc2cc(CN(Cc3ccc(F)cc3)C(=O)N(C)C)c3nnnn3c12,21µM*,-1%,23µM*,-2%,2%
CCOC(=O)CNC(=O)CSc1nnc(NC(=O)c2ccc3c(c2)OCO3)s1,-18%,7.1µM*,-11%,u,2%
CCc1ccccc1NC(=O)C(CC)Sc1nc2cc3c(cc2c(=O)n1Cc1ccco1)OCO3 (centres undefined),u,-12%,16µM*,7%,5%
CN(C)c1ccc(CN2CCC(C(=O)NC(c3ccc(F)cc3)c3ccc4ccccc4n3)CC2)cc1 (centres undefined),23µM*,x,u,x,x
Cc1ccc(COc2ccsc2-c2n[nH]c(=S)n2C)cc1,2%,2.8µM*,-8%,7.1µM*,-2%
Cc1cccc(C)c1NC(=O)C(c1ccccc1)N(C)CCc1ccccc1 (centres undefined),18µM*,x,u,x,x
Cc1ccc(Cl)cc1N1CCN(C(=O)C2CCN(S(=O)(=O)c3cnc[nH]3)CC2)CC1,u,2%,u,-5%,-3%
Cc1cc(NCCCCO)n2c(nc3ccccc32)c1C#N,-20%,-9%,-22%,-6%,0%
SMILES,TDP1 cell noCPT,RORg inh,DT40 TDP1 CPT,VP16 counter,TDP1 block
O=S(=O)(c1ccc(Cl)cc1)c1cc(O)ccc1O,-30%,16%,-2%,-3%,5%
O=c1c2ccccc2c(C=NCCCN2CCOCC2)c(O)n1Cc1ccc2c(c1)OCO2,u,43%,-31%,18%,5%
CC(C)n1c(N2CCN(C(=O)N3CCCCC3)CC2)nc2ccccc21,u,-13%,13µM*,-2%,0%
CC(C)CN1CC[C@@]2(CCCN(C(=O)c3cc(C(F)(F)F)cc(C(F)(F)F)c3)C2)C1,u,5%,0%,-12%,x
CC(C)N(Cc1nc(-c2ccc(Cl)cc2)no1)Cc1nccn1C,16µM*,5µM*,u,u,-8%
Clc1ccc(CNc2ccccc2NCc2ccc(Cl)nc2)cn1,u,36%,16µM*,-2%,6%
COC(=O)c1ccc(C23CC4(C2)[C@H](CN(Cc2ccc(C(F)(F)F)cc2)[C@@H]4c2ccccc2)C3c2ccccc2)cc1 (some centres undefined),4.1µM*,-12%,7.3µM*,-5%,13%
Cc1ccccc1N1C(=O)C(Cl)=C(N2CCCCCC2)C1=O,u,1%,29µM*,-7%,-12%
COc1ccc(/C=N/NC(=O)CNc2n[nH]c(=O)[nH]c2=O)cc1OC,u,u,33%,2%,1%
Cc1cccc(C)c1NC(=O)CN(C)C(C)C(=O)Nc1ccccc1-c1ccccc1 (centres undefined),-23%,26%,u,-10%,3%
COc1cc(NS(C)(=O)=O)ccc1Nc1c2ccccc2nc2ccccc12,0.13µM*,20µM*,0.21µM*,1%,12%
O=C(c1ccco1)N1N=C2CCCCCC2C1(O)C(F)(F)F (centres undefined),-22%,0.63µM*,17%,1µM*,0%
O=C(Nc1nccs1)C(F)(F)C(F)(F)C(F)(F)C(=O)Nc1nccs1,-2%,u,7%,-1%,x
CCC(=O)NNc1nc2c(C)c(C)ccc2s1,8%,7.9µM*,0%,-29%,-1%
C#CCn1c(=NC(=O)c2cccs2)sc2cccc(OC)c21,13µM*,-13%,u,-22%,-6%
Cc1cc(Cl)c(S(N)(=O)=O)cc1OCC(=O)NC1CCCCC1,-17%,24%,-21%,-4%,5%[56.1 µM]
O=C(COc1ccccc1)Nc1c2c(nn1-c1ccc(F)cc1)CS(=O)(=O)C2,2%,3%,2%,1%,4%
O=C1/C(=C/c2ccncc2)SC(=S)N1C1CCCCC1,u,-9%,-12%,6%,1%
